High-throughput results: PubChem BioAssay, The Scripps Research Institute Molecular Screening Center
Sampled rows, rich in hits. Any-hit rate of the full collection: about 1.1%.
OPRM1-OPRD1 ag: agonists of human mu-delta opioid receptor heterodimerization | cells, OPRM1-OPRD1 heterodimerization, luminescence | activation, % at 9.3 µM | hit rate 0.3% among 340,000 | P35372+P41143 | AID 504326; in the data active = activation above about 18%;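 also: 0% = vehicle-treated cells and 100% = reference agonist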
HTR5A inv ctr: counter-screen for OPRM1-OPRD1 inverse agonists: human HTR5A inverse agonism; HTR5A cell line, luminescence; AID 504634; inhibition, % at 9.3 µM; hit rate 0.083% among 340,000; in the data active = inhibition mostly above about 23%, no sharp cut-off; inactive = mostly below about 18%;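 also: 0% = cells with DMSO and 100% = no-cell wells with DMSO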
Target sequence (P47898 whole entry, looked up): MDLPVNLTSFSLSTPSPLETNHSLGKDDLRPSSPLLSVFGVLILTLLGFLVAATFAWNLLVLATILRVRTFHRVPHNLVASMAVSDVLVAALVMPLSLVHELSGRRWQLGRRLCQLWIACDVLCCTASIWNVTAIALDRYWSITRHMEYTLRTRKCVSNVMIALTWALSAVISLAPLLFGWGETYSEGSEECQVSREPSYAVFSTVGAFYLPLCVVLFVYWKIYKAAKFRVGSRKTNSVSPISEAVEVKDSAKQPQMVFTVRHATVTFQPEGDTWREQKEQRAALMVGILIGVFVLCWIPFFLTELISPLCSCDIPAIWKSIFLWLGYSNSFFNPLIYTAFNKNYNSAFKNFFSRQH
HTR5A ag ctr: counter-screen for OPRM1-OPRD1 agonists: human HTR5A agonism; P47898; HTR5A agonist assay, luminescence, cell-based; activation, % at 9.3 µM; hit rate 0.61% among 340,000; in the data active = activation mostly above about 9.5%, no sharp cut-off; inactive = mostly below about 7.6%;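 also: 0% = cells with vehicle only and 100% = reference agonist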
MOR-DOR inv ag: inverse agonist of human OPRM1-OPRD1 heterodimerization. P35372+P41143. cell-based MOR-DOR heterodimer luminescence, inverse agonism. inhibition, % at 9.3 µM. hit rate 0.21% among 340,000; in the data active = inhibition above about 22%, passing the limit was not always enough;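 also: 0% = cells with DMSO and 100% = wells without cells with DMSO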
OPRM1-D1 inv cf: OPRM1-OPRD1 heterodimer inverse agonism, confirmation. hit rate 20% among 580. shares compounds with MOR-DOR inv ag. cells expressing OPRM1/OPRD1 heterodimer, luminescence. inhibition, % at 9.3 µM; in the data active = inhibition above about 32%;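 also: 0% = cells with DMSO and 100% = wells lacking cells with DMSO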
HTR5A inv ctr2: counter-screen for OPRM1-OPRD1 inverse agonists: human HTR5A inverse agonism. shares compounds with MOR-DOR inv ag. HTR5A-expressing cells, luminescence. inhibition, % at 9.3 µM. 580 tested, under 10 active. AID 504914; call rule not given here;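 also: 0% = cells with DMSO and 100% = no-cell wells with DMSO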
* = called active by the depositor; i = inactive; x = no result given.

SMILES	OPRM1-OPRD1 ag	HTR5A inv ctr	HTR5A ag ctr	MOR-DOR inv ag	OPRM1-D1 inv cf	HTR5A inv ctr2
CCOC(=O)c1ccccc1Nc1cn(C(C)=O)c2ccccc12	-1.7	7.5	-3.4	8.6	x	x
FC(F)(F)c1cnc(NNC(=S)Nc2ccccc2Cl)c(Cl)c1	-8.1	29.2	-9.1	43.2*	44.0*	34.5
O=C(O)C(c1ccccc1)C(c1ccccc1)c1ccccc1 (stereo not given)	-1.5	2.3	-0.8	10.6	x	x
CCOC(=O)c1c(N)sc(N)c1C(=O)OCC	-10.1	11.9	8.1	51.1*	i	-3.6
O=C(COC(=O)c1ccccn1)c1cccc(Br)c1	-7.2	16.6	-2.2	37.1*	13.8	9.0
COCCC(=O)N1CCC(Oc2ccc(C(=O)NCc3nccn3C)cc2)CC1	-3.2	10.0	0.2	10.6	x	x
Cc1ccc2c(c1)C(=O)C(=O)N2CC(=O)OC(C)C	-9.7	23.4	-9.2	54.5*	9.8	-0.8
O=[N+]([O-])c1cccc(/C=N/NS(=O)(=O)c2ccccc2)c1	-7.5	-10.9	-0.5	38.4*	21.0	0.1
Nn1c(SCC(=O)NNC(=O)c2ccccc2)nnc1-c1ccccc1F	-0.3	-11.6	4.4	2.0	x	x
CC1(C)CC(=O)C(C2(O)C(=O)N(Cc3ccccc3)c3ccccc32)CO1 (stereo not given)	-5.8	18.1	-6.9	28.6	x	x
CCCc1ccc(C(=O)NNc2cccc(C)c2)cc1	-8.8	0.1	-7.1	43.9*	25.4	13.6
Cc1ccc(N(CC(=O)N=Nc2c(O)[nH]c3ccccc23)S(C)(=O)=O)c(C)c1	-2.9	1.5	1.9	14.7	x	x
CCOC(=O)C(OC(=O)c1sc(=S)n(C)c1C)C(C)=O (stereo not given)	-7.3	3.7	-1.3	39.4*	21.5	18.3
COc1cccc(-n2nc(C#N)c(Cl)cc2=O)c1	-5.0	13.7	-5.2	28.5*	-1.7	17.5
Cc1cccc2c1N(CCOc1ccc(C(C)(C)C)cc1)C(=O)C2=O	-5.9	5.2	-1.9	35.6*	-14.1	-110.5
COc1ccc(NC(=O)c2cccs2)cn1	-2.2	-10.2	3.9	10.8	x	x
CSc1nnc(C)c(/C=C/NOCc2ccc(Cl)cc2)n1	-8.5	15.5	-1.1	43.8*	-95.5	2.4
CCOC(=O)C1=C2NC(=O)c3ccccc3N2C(=O)C1	-6.5	21.1	-2.9	31.3	x	x
CC1=C(C(=O)Nc2cc(C(=O)N3CCN(c4cccc(C)c4)C(C)C3)ccc2C)SCCO1 (stereo not given)	-1.4	6.5	0.5	7.0	x	x
O=C(NC1CCCCCC1)c1cccs1	-0.5	-42.5	3.0	2.7	x	x
O=c1c2cc(Cl)ccc2[nH]c(=S)n1Cc1ccccn1	-12.0	23.1	-8.7	72.2*	55.2*	9.7
Cc1cc(C)cc(OCC(=O)NNC(=S)NC(=O)C2CC2)c1	-7.5	9.0	-4.3	38.6*	-236.6	-13.8
CCOC(=O)c1c(C)[nH]c(C(=O)OCC(=O)NC2(C#N)CCCCC2)c1C	-1.7	9.5	-3.9	8.7	x	x
OCCC1CN(Cc2cccc3nccnc23)CCN1Cc1ccc(F)c(F)c1 (stereo not given)	-3.5	-12.2	0.8	16.1	x	x
O=C(NC1CCCCC1)C1CC(=O)N(c2ccccc2)C1 (stereo not given)	0.9	-20.5	0.0	-7.1	x	x
SMILES	OPRM1-OPRD1 ag	HTR5A inv ctr	HTR5A ag ctr	MOR-DOR inv ag	OPRM1-D1 inv cf	HTR5A inv ctr2
O=C1Nc2ccccc2C1=O	-9.9	-4.0	-2.3	54.5*	33.0*	11.4
CCN(CC)CC(=O)c1ccc(-c2ccccc2)cc1	-10.2	9.5	-2.9	54.2*	-57.6	5.0
Cc1cccc(C)c1OCC(=O)OC/C(O)=C(\C#N)c1nc2ccccc2[nH]1	16.7	-6.9	7.5	-88.9	x	x
NS(=O)(=O)c1cccc(-n2cnnn2)c1	-1.4	8.8	1.1	7.0	x	x
O=C(CN1C(=O)NC(CCc2ccccc2)C1=O)Nc1cccc(Br)c1 (stereo not given)	1.1	-10.9	4.0	-4.8	x	x
CCOc1ccc(C=NC23CN4CN(CN(C4)C2)C3)cc1	2.6	-25.8	1.8	-14.2	x	x
Cc1ccc(C(=O)COC(=O)CNS(=O)(=O)c2ccccc2)cc1[N+](=O)[O-]	-14.2	18.2	-8.8	59.1*	13.3	-3.6
COc1ccc(C(=O)CC(=O)c2ccc(C(C)(C)C)cc2)cc1	0.6	-2.6	2.4	-3.1	x	x
Cc1ccc(N/N=C/c2cccnc2)cc1	-9.8	-3.0	1.0	52.5*	-237.4	-16.8
Cn1c(CCC(=O)OCC(=O)NCc2ccc3c(c2)OCO3)nc(=O)c2ccccc21	-1.8	9.0	-3.1	9.4	x	x
COc1ccccc1OCCCN1C(=O)C(=O)c2cccc(C)c21	-7.7	13.1	-4.8	40.7*	56.1*	3.1
O=C1C(=O)N(CCS(=O)(=O)c2ccccc2)c2ccc(Cl)cc21	-0.7	-1.9	0.5	3.5	x	x
Cc1ccc(C(=O)COC(=O)CCS(=O)(=O)c2ccccc2)cc1[N+](=O)[O-]	-10.9	28.1	-6.0	42.1*	-342.8	11.2
O=C(NNc1ccc(Cl)cc1)c1cccs1	-9.7	-9.6	-1.7	49.5*	-15.5	-6.8
COc1ccc(CCN2C(=O)CSC2=Nc2ccc(C)cc2C)cc1OC	-0.6	-11.5	6.0	2.9	x	x
CC(C)c1ccc(O)c(NC(=S)NC(=O)c2cccnc2)c1	-7.7	30.3	-10.9	42.7*	32.1*	27.1
COCCN(C(=O)CCC(=O)Nc1cccnc1)C(C(=O)NC1CCCCC1)c1ccccc1 (stereo not given)	-6.7	10.6	-3.5	35.9*	-16.5	-5.1
CCOc1ccc(CNC23CN4CN(CN(C4)C2)C3)cc1	-2.5	-5.4	2.1	15.7*	28.3	9.3
COc1ccc(S(=O)(=O)N=Nc2c(O)[nH]c3ccccc23)cc1	-9.0	21.2	0.4	45.0*	-63.0	3.8
COc1ccc(C(=O)OCC(=O)N2C(C)CCCC2C)cc1[N+](=O)[O-] (stereo not given)	-0.2	12.2	0.1	0.8	x	x
CC1(C)CC(=O)C(C2(O)C(=O)Nc3ccccc32)CO1 (stereo not given)	-11.3	22.2*	-8.1	55.4*	-110.3	-63.1
O=C(CSc1nc2c([nH]c3ccccc32)c(=O)n1-c1ccccc1)NCC1CCCO1 (stereo not given)	-9.3	28.7	-15.1	51.4*	21.9	-8.6
CC1(C)CC(=O)CC(C2(O)C(=O)N(Cc3ccccc3)c3ccccc32)O1 (stereo not given)	-6.2	15.5	-6.0	34.1*	19.7	8.8
COc1cccc(NC(=O)c2cncs2)c1	-0.1	6.9	-1.9	0.7	x	x
CCCc1cc(=O)[nH]c(-n2[nH]c3c(c2=O)CCCC3)n1	-5.3	0.1	-8.9	33.4*	i	2.5
Cc1ccc(C(=O)COC(=O)CNC(=O)Cc2ccccc2)cc1[N+](=O)[O-]	-13.8	29.2	-6.0	57.3*	-46.3	-24.5
Cc1cccc(NC(=S)NNc2ncc(C(F)(F)F)cc2Cl)c1	-8.7	48.5	-2.1	45.0*	32.9*	22.2
CCN1CCN(C(=O)CN2C(=O)COc3ccc(C)cc32)CC1	-1.5	12.1	-4.0	12.2*	i	-18.9
Cc1nn(CCC(=O)NNC(=S)Nc2ccc(F)cc2)c(C)c1Br	-7.9	-26.7	-3.0	43.6*	1.8	7.4
